Experimental data as given in PubChem BioAssay AID504329 (Southern Research Specialized Biocontainment Screening …, 2011).
Among all 340,000 compounds or so, about 1,000 (0.29%) were called active. Cut-off read from the data, not from the text of the source: inconclusive = inhibition above about 27% without an active follow-up result; inactive = below that. Only a sample is shown. Results with a measured potency or affinity are listed apart.

Test: NS1A inhibition, H1N1 influenza, cell based functional assay (AID 504329)
Settings: percent inhibition, at 12.5 µM, active compounds read high
With `CC(/C=C1\SC(=S)N(CCC(=O)Nc2nc(C)cs2)C1=O)=C\c1ccccc1` the inhibition was -4.32% (inactive). With `COc1ccc(/C=C/c2nc(C)c(-c3ccccc3)c(=O)[nH]2)cc1OC` the inhibition was 2.31% (inactive). For `CCOc1ccc(C2=CSC3=NCCN23)cc1[N+](=O)[O-]`, the inhibition was -15.6% (inactive). For `CCOc1ccc(NC(=S)Nc2ccc(OCc3ccccc3)cc2)cc1`, the inhibition was 22% (inactive). With `CCCc1c(C(=O)Nc2ccc(F)cc2F)cnn1-c1ccccc1` the inhibition was 2.03% (inactive). With `CC(C)Oc1cccnc1N(C)C1CCN(Cc2ccccc2)CC1` the inhibition was 7.67% (inactive). With `c1ccc(COc2cccc(CN3CCCCC3)c2)cc1` the inhibition was 4.44% (inactive). With `OC(COCc1ccccc1)CN1CCCC1` (configuration not stated) the inhibition was -16.3% (inactive). For `COc1cc(CN2CCCCC2)ccc1OCc1ccccc1`, the inhibition was -0.75% (inactive). In the case of `COc1cc(C(=O)N(C)C2CCCN(Cc3ccccc3F)C2)cc(OC)c1OC` (configuration not stated), the inhibition is reported as -3.71% (inactive). For `Oc1c(CNc2ccccc2)cc(COCc2ccccc2)c2cccnc12`, the inhibition was -1.39% (inactive). In the case of `CSc1ccc(CN(C)CC(=O)Nc2c(F)cccc2F)cc1`, the inhibition is reported as 4.59% (inactive). With `CC(C)c1ccc(NC(=O)C2=NNC(=O)CC2)cc1` the inhibition was 8.16% (inactive). With `O=C(CCCCC(=O)OCC1CCCO1)OCC1CCCO1` (configuration not stated) the inhibition was -25.2% (inactive). With `O=C1COc2ccccc2N1Cc1ccc(Cl)cc1` the inhibition was -6.96% (inactive). With `Cc1c[n+](C)ccc1CC1C([N+](=O)[O-])=C[N-]c2ncnn21` (configuration not stated) the inhibition was -6.38% (inactive). With `O=C(Cc1ccc(O)cc1)NCCNC(=S)NCc1ccccc1` the inhibition was -12.1% (inactive). With `O=c1oc2ccccc2cc1-c1ccccc1` the inhibition was -7.16% (inactive). In the case of `O=Cc1c(-c2ccccc2)cc2oc3ccccc3cc1-2`, the inhibition is reported as 10.8% (inactive). In the case of `CCOc1ccc(NC(=O)CC(c2ccccc2)c2ccc(F)cc2)cc1` (configuration not stated), the inhibition is reported as -2.67% (inactive). With `CCOc1ccc(NC(=O)NCc2ccccn2)cc1` the inhibition was -5.82% (inactive). For `S=C(NCc1ccccn1)Nc1ccccc1Cl`, the inhibition was -10.4% (inactive). In the case of `Cc1ccc(NC(=O)C(NCc2ccccn2)c2ccccc2)cc1` (configuration not stated), the inhibition is reported as -1% (inactive). With `O=C(NCc1ccccn1)Nc1ccccc1Cl` the inhibition was -1.88% (inactive). In the case of `O=C(Cc1ccccn1)Nc1ccccc1`, the inhibition is reported as -8.73% (inactive). In the case of `Cc1cc(C)cc(NC(=O)c2ccc(S(=O)(=O)C(F)F)cc2)c1`, the inhibition is reported as 15.2% (inactive). For `COC(=O)C(C)Sc1ccc2nnc(-c3ccccc3)n2n1` (configuration not stated), the inhibition was 0.68% (inactive). For `COc1ccc(NS(=O)(=O)c2ccc3oc(SCc4ccc(F)cc4)nc3c2)cc1`, the inhibition was -1.81% (inactive). For `O=C(O)c1cc(-c2cccs2)nn1-c1cccc(Cl)c1`, the inhibition was -3.66% (inactive). With `CC(C)CCNC(=O)CSc1nnc(-c2ccc(S(=O)(=O)N3CCCC3)cc2)n1C` the inhibition was 1.62% (inactive). For `O=C(CSc1n[nH]c(-c2cccs2)n1)NCCc1ccccc1`, the inhibition was -3.95% (inactive). For `COCCN=c1scc(-c2ccco2)n1/N=C/c1ccc(O)c(O)c1O`, the inhibition was 13.4% (inactive). For `CN=c1scc(-c2cccs2)n1/N=C/c1ccc(O)c(O)c1O`, the inhibition was 28.1% (inactive). With `Cc1ccc(S(=O)(=O)N2CCN(C(=O)C3CCCC3)CC2)cc1C` the inhibition was -7.76% (inactive). In the case of `CCCCC(=O)NC(c1ccccc1)c1ccc2cccnc2c1O` (configuration not stated), the inhibition is reported as 17.1% (inactive). In the case of `CCCCC(=O)NC(c1ccc(N(CC)CC)cc1)c1ccc2cccnc2c1O` (configuration not stated), the inhibition is reported as 11.6% (inactive). In the case of `CCCC(=O)NC(c1ccc(Cl)cc1)c1ccc2cccnc2c1O` (configuration not stated), the inhibition is reported as -7.24% (inactive). In the case of `CCCCC(=O)NC(c1ccc(C(C)C)cc1)c1ccc2cccnc2c1O` (configuration not stated), the inhibition is reported as -9.31% (inactive). For `CCCC(=O)NC(c1ccc(C(C)C)cc1)c1ccc2cccnc2c1O` (configuration not stated), the inhibition was -11.7% (inactive). In the case of `CCCC(=O)NC(c1ccc(C)cc1)c1ccc2cccnc2c1O` (configuration not stated), the inhibition is reported as 4.97% (inactive). In the case of `CCc1cc(C(=O)N2CCCC(C(=O)c3ccc(Oc4ccccc4)cc3)C2)n(C)n1` (configuration not stated), the inhibition is reported as -0.31% (inactive). For `COc1ccc(NC(=O)c2ccc(NC(=O)CN(C)CC(=O)Nc3c(C)cccc3C)cc2)cc1`, the inhibition was -7.57% (inactive). For `C/C=C\C=C\C(=O)N1CC2(CC(c3cccc(NC(=O)CC(c4ccccc4)c4ccccc4)c3)=NO2)C[C@H]1C(N)=O` (some centres not stated), the inhibition was 2.26% (inactive). For `COCCCNC(=O)c1cc(=O)n(Cc2ccc(Cl)cc2)c2ccccc12`, the inhibition was 6.81% (inactive). In the case of `CCCCCc1cc(=O)oc2c(C(CCN3CCCC(C)C3)c3ccc4c(c3)OCO4)c(OC)cc(OC)c12` (configuration not stated), the inhibition is reported as 16.4% (inactive). In the case of `CCCCCc1cc(=O)oc2c(C(CCN(CC)CC)c3ccc(OC)cc3)c(OC)cc(OC)c12` (configuration not stated), the inhibition is reported as 5.11% (inactive). For `CCCCCc1cc(=O)oc2c(C(CCN3CCCC(C)C3)c3ccc(OC)cc3)c(OC)cc(OC)c12` (configuration not stated), the inhibition was 8.01% (inactive). In the case of `CCCCCc1cc(=O)oc2c(C(CCN3CCN(c4ccccc4)CC3)c3ccc(N(C)C)cc3)c(OC)cc(OC)c12` (configuration not stated), the inhibition is reported as -11.8% (inactive). In the case of `CCCCCc1cc(=O)oc2c(C(CCN3CCCCC3)c3ccc(OC)cc3)c(OC)cc(OC)c12` (configuration not stated), the inhibition is reported as 18.7% (inactive). In the case of `CCCCCc1cc(=O)oc2c(C(CCN(CC)CC)c3cc(OC)c(OC)c(OC)c3)c(OC)cc(OC)c12` (configuration not stated), the inhibition is reported as 9.43% (inactive). With `Nc1nnc(SCC(=O)NCCNC(=O)CSc2nnc(N)s2)s1` the inhibition was -11.3% (inactive). In the case of `Cc1noc(-c2ccc(Cl)cc2)c1C(=O)O/N=C(\N)c1ccc(C(C)(C)C)cc1`, the inhibition is reported as 12.5% (inactive). In the case of `O=C(CN1CCCCC1)N=Nc1c(O)[nH]c2ccccc12`, the inhibition is reported as -8.88% (inactive). In the case of `Cc1ccc(-c2nnc(N3CCCCC3)c3ccccc23)cc1S(=O)(=O)N(C)C`, the inhibition is reported as -3.68% (inactive). In the case of `CS(=O)(=O)Oc1ccc2c(c1)O/C(=C\c1cccc([N+](=O)[O-])c1)C2=O`, the inhibition is reported as 7.03% (inactive). In the case of `CS(=O)(=O)c1ccc(S(=O)CC(=O)OCc2ccccc2)c([N+](=O)[O-])c1` (configuration not stated), the inhibition is reported as 11.4% (inactive). In the case of `COc1ccccc1OCCOC(=O)Nc1ccccc1`, the inhibition is reported as -11.2% (inactive). With `COc1cc(/C=C2\C(=O)N(c3ccc(NC(C)=O)cc3)N=C2c2ccccc2)ccc1O` the inhibition was 12.5% (inactive). In the case of `COc1cc(/C=C2/C(=O)N(c3ccc(C(=O)O)cc3)N=C2C)cc(OC)c1O`, the inhibition is reported as 13.2% (inactive). With `COc1cc(/C=C2/C(=O)N(c3ccc(Br)cc3)N=C2C)cc(OC)c1OC` the inhibition was 3.78% (inactive). With `O=C1/C(=C\c2ccc(O)c(O)c2)C(c2ccccc2)=NN1c1ccccc1` the inhibition was 23.5% (inactive). In the case of `CCOC(=O)C1CCC(CN(Cc2ccccc2)S(=O)(=O)c2ccc([N+](=O)[O-])cc2)CC1` (configuration not stated), the inhibition is reported as 6.67% (inactive). With `CCOC(=O)c1ccc(COc2ccc(C(C)C)cc2)o1` the inhibition was -6.49% (inactive). In the case of `COc1ccccc1C=NN1C(=O)CSC1=S`, the inhibition is reported as 1.86% (inactive). For `O=C1CSC(=S)N1N=Cc1cccc2ccccc12`, the inhibition was 13.2% (inactive). For `CCOc1cccc(/C=N/N2C(C)CCCC2C)c1O` (configuration not stated), the inhibition was -10.1% (inactive). With `O=C1CSC(=S)N1/N=C/c1ccc(O)c(O)c1O` the inhibition was -1.09% (inactive). With `Cc1ccccc1/C=N/N1C(=O)CSC1=S` the inhibition was -0.54% (inactive). For `CCOc1cccc(/C=N/N=C/c2cccc(OCC)c2O)c1O`, the inhibition was -10.6% (inactive). For `CC(=O)O[C@H]1[C@H](O)[C@H](Oc2c(O)c(C)c3c4c2[C@@H](C)CC[C@@H]4[C@@H](C)C[C@H]3C=C(C)C)O[C@@H](C)[C@H]1O`, the inhibition was 4.02% (inactive). In the case of `COc1ccc(-c2nc3ccccc3c(=O)n2CC(C)C)cc1`, the inhibition is reported as -17.7% (inactive). In the case of `CCN1C(=NCCCOC(C)C)N[C@@H](CCc2ccccc2)[C@H](C(=O)NCCCOC(C)C)[C@H]1C`, the inhibition is reported as 7.63% (inactive). In the case of `COc1ccc(OC)c(C(=O)N(C)C2CCCN(Cc3ccccc3F)C2)c1` (configuration not stated), the inhibition is reported as 2.52% (inactive). With `COC(=O)C1=C(c2c(C)noc2C)C[C@@H]2CC[C@H]1N2C(=O)NCCCOC(C)C` the inhibition was -1.03% (inactive). For `COC(=O)C1CCN(C(=O)/C=C/c2ccc(OC)cc2)CC1`, the inhibition was 1.45% (inactive). For `CCOc1ccccc1OCCCC(=O)ON=C(N)c1ccccc1`, the inhibition was -17.2% (inactive). For `COc1ccc(-c2c(NC(=O)c3ccco3)oc3ccccc3c2=O)cc1OC`, the inhibition was 9.22% (inactive). For `CCOc1ccccc1OCCNC1CCCC1`, the inhibition was -3.47% (inactive). With `CCOc1ccccc1C(=S)NC1CCCCC1` the inhibition was -0.78% (inactive). In the case of `CC(C)C[C@@H]1CN=C(N)N1C[C@@H]1CCCN1C[C@@H](C(C)C)N1C[C@@H](Cc2ccccc2)N(CCCC2CCCC2)C1=N`, the inhibition is reported as 0.6% (inactive). With `CCOc1ccc(S(=O)(=O)Nc2ccc(C(=O)NCC(C)(C)N3CCOCC3)cc2)cc1` the inhibition was -9.51% (inactive). With `O=C(O)c1cc(S(=O)(=O)Nc2ccccc2C(=O)O)ccc1O` the inhibition was -2.33% (inactive). For `O=C(O)c1cc(S(=O)(=O)O)ccc1O`, the inhibition was -4.88% (inactive). For `O=C(NNC(=O)c1cc(-c2cccc(Br)c2)nc2ccccc12)c1csc(N2CCOCC2)n1`, the inhibition was -7.9% (inactive). For `O=C(N/N=C/c1cc2c(cc1Cl)OCO2)c1ccncc1`, the inhibition was -1.41% (inactive). With `Oc1ccc(Br)cc1/C=N/Nc1ncc(-c2ccccc2)cn1` the inhibition was -1.12% (inactive). In the case of `O=C(N/N=C/c1ccncc1)c1ccncc1`, the inhibition is reported as 0.03% (inactive). With `COc1cc([N+](=O)[O-])cc(/C=N/NC(=O)c2ccc(NC(=O)c3ccc(C)cc3)cc2)c1O` the inhibition was -0.59% (inactive). In the case of `Cc1cc(C)nc(N/N=C/c2cc(Br)ccc2O)n1`, the inhibition is reported as 8.15% (inactive). In the case of `COc1cc([N+](=O)[O-])cc(/C=N/NC(=O)c2cccnc2)c1O`, the inhibition is reported as -13.7% (inactive). With `COc1cc(/C=N/NC(=O)c2ccc(C)nc2)cc([N+](=O)[O-])c1O` the inhibition was -21.2% (inactive). In the case of `COc1cc([N+](=O)[O-])cc(/C=N/NC(=O)c2cncc(Br)c2)c1O`, the inhibition is reported as -13.3% (inactive).
